LDHA block – inhibitors of human lactate dehydrogenase A; P00338; purified LDHA, NADH/diaphorase-resazurin fluorescence; stronger effect = lower value; activity change, % (values are at about 110 or 230 µM); actives 0.15% (n = 480,000); in the data active means activity change below about -30%; inconclusive means mostly about -25% to -30%
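Enzyme activity of human lactate dehydrogenase 5 (2 nM; 0.06 mM NADH, 0.2 mM pyruvate, 5 min, RT) is measured via a resazurin/diaphorase fluorescence readout of residual NADH.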
IL-1B inflam inh – inhibitors of inflammasome signaling (IL-1 beta secretion); actives 4.7% (n = 360,000); THP-1 LPS/ATP IL-1B secretion, AlphaLISA, 16 h; stronger effect = lower value; activity change, % at 57.5 µM; in the data active means activity change below about -50%; inconclusive means mostly about -30% to -49%
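Secreted IL-1B measured by AlphaLISA bead assay after 16 h compound exposure of THP-1 cells; compounds (final up to 57.5 uM) added 1 h before LPS (250 ng/mL) and ATP (1.25 mM) stimulation; lower signal means less secretion.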
RORgamma inh – ROR gamma (mouse) transcription inhibition | P51450 | actives 5.4% (n = 310,000) | Drosophila S2 Gal4-RORgamma UAS-luciferase reporter, 20 h | AID 2551 | Potency, µM (series often up to 53.6 µM), usual class: inhibitors; further: nearly all actives have a fitted effect of over 60% in size
Target sequence (P51450 whole entry, looked up, the tested form may be a part): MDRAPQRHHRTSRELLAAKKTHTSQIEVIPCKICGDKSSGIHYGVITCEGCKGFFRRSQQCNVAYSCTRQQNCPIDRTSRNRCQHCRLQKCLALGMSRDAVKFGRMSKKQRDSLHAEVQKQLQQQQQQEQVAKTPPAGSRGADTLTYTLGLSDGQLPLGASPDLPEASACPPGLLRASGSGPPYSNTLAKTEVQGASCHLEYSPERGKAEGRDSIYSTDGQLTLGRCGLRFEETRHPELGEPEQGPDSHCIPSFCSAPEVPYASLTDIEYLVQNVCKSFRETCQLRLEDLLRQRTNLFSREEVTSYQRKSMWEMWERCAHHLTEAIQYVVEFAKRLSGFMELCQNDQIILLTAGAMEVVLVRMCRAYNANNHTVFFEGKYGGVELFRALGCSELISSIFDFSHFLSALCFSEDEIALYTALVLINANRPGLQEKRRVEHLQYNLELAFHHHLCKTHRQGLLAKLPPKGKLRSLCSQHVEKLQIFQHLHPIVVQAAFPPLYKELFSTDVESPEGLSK
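Stable Schneider cell line, Gal4 DNA-binding domain fused to ROR gamma, UAS-luciferase. Cmpd 1 hr RT → CuSO4 700 uM final → 20 hr RT → luciferase reagent 10 min → luminescence.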
VP16 counter – Gal4-VP16 reporter inhibition counter-screen | Drosophila S2 Gal4-VP16 UAS-luciferase, luminescence, 20 h | Potency, µM (series often up to 53.6 µM), usual class: inhibitors | actives 3.5% (n = 310,000) | AID 2546;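 further: Gal4-VP16 expression switched on by copper sulfate through the metallothionein promoter; nearly all actives have a fitted effect of over 50% in size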
TDP1 cell CPT – growth inhibition of DT40 Tdp1-/-;hTDP1 cells with camptothecin (screen for TDP1 inhibitors) | chicken DT40 Tdp1-/-;hTDP1 cells + 20 nM CPT, ATP luminescence, 48 h | Potency, µM (doses to about 46.2 µM), hits mostly inhibitors | actives 12% (n = 420,000); further: nearly all actives have a fitted effect of over 55% in size
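Chicken DT40 Tdp1-/- cells complemented with human TDP1, 400 cells/well, exposed to compounds plus 20 nM camptothecin for at least 48 h at 37 C; viability read as ATP content by CellTiter-Glo luminescence.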
TDP1 cell noCPT – qHTS for Inhibitors of human tyrosyl-DNA phosphodiesterase 1 (TDP1): qHTS in cells in absence of CPT; AID 686978, 2013; DT40 Tdp1-/- hTDP1 cells, no CPT, ATP luminescence, 48 h; Potency, µM (highest dose often 46.2 µM), actives largely listed as inhibitors; actives 15% (n = 420,000); further: nearly all actives have a fitted effect of over 55% in size
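Luminescent ATP content (CellTiter-Glo) served as the growth readout. Knockout chicken DT40 cells expressing human TDP1 were exposed to compounds without camptothecin for a minimum 48 hr at 37 °C.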
A number is an active result; – = inactive; ? = inconclusive; · = no result shown; [ ] = another dose, or the depositor's remark. Hits are enriched below; roughly 18% of the tested compounds scored in any of these assays. Unless noted, the call rests on the fitted dose curve; in most records, active means well fitted curve in the direction sought with a large enough effect; inconclusive means small, poorly fitted or top-dose-only effect, or another doubt; inactive means no such curve, though single readings can be large; an effect the other way counts as inactive or inconclusive.

SMILES	LDHA block	IL-1B inflam inh	RORgamma inh	VP16 counter	TDP1 cell CPT	TDP1 cell noCPT
O=C(OCc1nnnn1-c1ccccc1)C1(c2ccccc2)CCCC1	–	·	·	·	·	·
Cc1[nH]c2ccccc2c1C	–	·	·	·	·	·
Cc1csc(NC(=O)COCC(=O)O)c1-c1nc2ccccc2s1	–	–	–	–	–	–
CC(=O)Nc1ccc2nc(SCc3cccc(Br)c3)sc2c1	–	·	·	·	·	·
O=C(CCl)N1CCN(S(=O)(=O)c2ccc3c(c2)OCCCO3)CC1	–	-96	·	·	5.2µM	3.7µM
Cc1ccc2c(Cn3nnc(-c4ccc(F)cc4)n3)cc(=O)oc2c1C	–	·	·	·	·	·
CCOC(=O)c1oc2c(c1C)/C(=N\OC(C)=O)CCC2	–	·	·	·	·	·
COc1ccc(OC)c(C(=O)OCc2nc(N)c3ccccc3n2)c1	–	·	·	·	·	·
Cc1cccc(C)c1Nc1c(-c2ccccc2F)nc2cccc(C)n12	–	·	·	·	10.3µM	–
O=C(CSc1cn(CC(=O)N2CCCCC2)c2ccccc12)NCc1ccccc1Cl	–	·	·	·	23µM	?
COc1ccc(C2/C=C\CN(C(=O)c3ccccc3)[C@H](Cc3ccccc3)C(=O)N2Cc2ccc(F)cc2)cc1 (stereo partly specified)	–	–	?	–	21µM	15µM
COc1ccccc1Nc1nc(-c2ccc([N+](=O)[O-])cc2)nc2ccccc12	–	–	·	·	?	?
Cc1csc(NC(=O)c2c(-c3ccccc3)noc2C)n1	–	–	–	–	–	?
CC(CCc1ccccc1)NC(=O)Cn1ncc2c3ccccc3n(Cc3ccc(F)cc3)c2c1=O (stereo unspecified)	–	·	·	·	?	?
CCO[C@H]1OC(C(=O)NCc2nc3ccccc3[nH]2)=C[C@@H](c2ccc(Br)cc2)[C@@H]1CCCO	–	–	·	·	?	?
CCCCCCCC(=O)Nc1c(C)cccc1CC	–	·	·	·	·	·
Cc1cc(C)cc(NC(=O)C2CCCN2c2ncnc3ccccc23)c1 (stereo unspecified)	–	·	·	·	·	·
CC(C)C[C@H]1CN([C@@H](Cc2ccc(O)cc2)CN2CCC[C@@H]2CN2C(=S)NC[C@@H]2Cc2ccccc2)C(=S)N1CC1CCCCCC1	–	–	·	·	?	21µM
CCCCCCCCNC(=O)/C(C#N)=C/c1ccccc1[N+](=O)[O-]	–	?	3.2µM	7.9µM	?	?
O=S(=O)(Nc1nc2ccccc2nc1NCC1CCCO1)c1cccc(Cl)c1 (stereo unspecified)	–	–	?	–	?	16µM
COC(=O)C1=CN(Cc2ccccc2)C=C(C(=O)OC)C1c1ccc(OC)c(OC)c1	–	–	–	–	?	?
CN(C(=O)c1cccc(Cl)c1)C1CCCCC1	–	·	·	·	·	·
CCCn1nc(C(=O)Nc2cc(S(=O)(=O)N3CCCCC3)ccc2C)c2ccccc2c1=O	–	·	·	·	·	·
CCOc1cc(NS(=O)(=O)c2ccc(Cl)cc2)c(OCC)cc1NC(=O)CC(C)C	–	–	–	–	22.4µM	17.8µM
Clc1ccc(-c2csc3ncnc(Sc4nnc(C5CC5)o4)c23)cc1	–	·	·	·	·	·
SMILES	LDHA block	IL-1B inflam inh	RORgamma inh	VP16 counter	TDP1 cell CPT	TDP1 cell noCPT
CCOc1ccc(C2=Nn3c(nnc3-c3ccccc3OC)SC2)cc1	–	–	–	–	0.206µM	0.184µM
CCN(CC)S(=O)(=O)c1ccc(C(=O)NCC(c2cccs2)N2CCOCC2)cc1 (stereo unspecified)	–	–	–	–	?	–
CCOc1ccc(S(=O)(=O)Nc2ccccc2-c2nnc3n2CCCCC3)cc1OCC	–	·	·	·	·	·
O=C(Cn1cnc2c(nnn2Cc2ccc(Cl)cc2)c1=O)N1CCCc2ccccc21	–	–	?	–	?	?
O=C(Nc1ccncc1)C1CCN(S(=O)(=O)c2ccc(Cl)c(C(F)(F)F)c2)CC1	–	?	·	·	16µM	15µM
CC(C)(C)OC(=O)N1CCC(c2c(C(=O)NCC3CCN(C4CCCC4)C3)cnn2-c2cccc(Cl)c2)CC1 (stereo unspecified)	–	-56	–	–	?	?
CCOCCCn1c(=NC(=O)c2cccnc2)c(C(=O)OCC)cc2c(=O)n3ccccc3nc21	–	–	–	–	?	?
CCC(C)c1ccccc1NC(=O)Cc1coc2cc3c(cc12)CCC3 (stereo unspecified)	–	–	–	–	?	18.4µM
COC(=O)C(Br)(C(=O)OC)C(OC)(C(=O)OC)C(=O)OC	–	·	·	·	·	·
Cc1ccc(C(=O)NC(Nc2cccc(C(F)(F)F)c2)C(Cl)(Cl)Cl)cc1 (stereo unspecified)	–	·	·	·	·	·
COc1ccc(C(C#N)=C2C=CC(=NO)C(C)=C2Cl)cc1	–	-82	·	·	10µM	7.3µM
CC(C)(C)C(=O)[C@@H]1[C@@H]2C(=O)N(c3ccc4c(c3)OCCO4)C(=O)[C@@H]2C2c3ccccc3C=CN21 (stereo partly specified)	–	–	?	–	?	23µM
CCOC(=O)c1ccc(S(=O)(=O)NCCNCc2ccccc2)cc1	–	-76.0	·	·	?	?
CSC1SCC2C(=O)N(C)C(C(C)C)C(=O)OCC(NC(=O)c3cnc4ccccc4n3)C(=O)NC(C)C(=O)N(C)C1C(=O)N(C)C(C(C)C)C(=O)OCC(NC(=O)c1cnc3ccccc3n1)C(=O)NC(C)C(=O)N2C (stereo unspecified)	–	-115.8	·	·	–	–
N#Cc1cccc(NC(=O)c2cc(C3CCCCN3C(=O)C3CC3)on2)c1 (stereo unspecified)	–	–	·	·	26µM	?
O=C1CC(/C=C/c2ccccc2)Cc2nc(N3CCCCC3)ncc21 (stereo unspecified)	–	·	·	·	·	·
Cc1oc(-c2ccccc2F)nc1CN1CCC(C(=O)NCc2cccnc2)CC1	–	–	–	–	–	–
O=C(N/N=C/c1cc([N+](=O)[O-])ccc1O)C1CC1	–	–	1.78µM	7.94µM	?	18.4µM
C=CCNc1nc(-c2c(N)n(CCC)c(=O)n(C)c2=O)cs1	–	·	·	·	·	·
Cc1cc(Cl)ccc1NC(=S)N1CCN(Cc2ccccc2)CC1	–	–	11.2µM	12.6µM	–	–
Cc1ccc(NC(=O)CN(C)C(=O)c2ccccc2Sc2ccccc2C#N)cc1	–	–	·	·	?	15µM
Cc1nn2c(-c3ccco3)nnc2c2ccccc12	–	–	–	–	?	21µM
COC(=O)c1ccc(NC2=C(C(N)=O)S(=O)(=O)c3ccccc32)cc1	–	·	·	·	·	·
CC(C)c1ccc(NC(=S)NCc2cccs2)cc1	–	–	15.8µM	?	–	–
CCOC(=O)C1=C(CC)Nc2ccccc2N=C1NC(=O)Nc1ccc(Cl)c(Cl)c1	–	-74	–	?	2.9µM	2.6µM
SMILES	LDHA block	IL-1B inflam inh	RORgamma inh	VP16 counter	TDP1 cell CPT	TDP1 cell noCPT
O=C(CSc1ncnc2c1sc1cccc(F)c12)NC1CC1	–	·	·	·	·	·
Cc1cccc(Cn2cnc3c(nnn3Cc3ccc(Cl)cc3)c2=O)c1	–	–	–	–	?	16µM
CC(CCc1ccccc1)NC(=O)CSc1n[nH]c(-c2ccccc2)n1 (stereo unspecified)	–	·	·	·	15µM	21µM
O=C(O)c1nnn(-c2ccc(Br)cc2)c1C(F)(F)F	–	·	·	·	·	·
Cc1ccc(-c2noc(C3CCCN(S(=O)(=O)c4ccc5ccccc5c4)C3)n2)o1 (stereo unspecified)	–	?	–	–	?	–
Nc1cc(Cc2ccccc2)ccc1O	–	–	·	·	23µM	?
COc1ccc(N2CCN(c3oc(-c4ccccc4C)nc3S(=O)(=O)c3ccccc3)CC2)cc1	–	·	·	·	11.6µM	9.2µM

Screening data as filed in PubChem.
